# Screening data as filed in PubChem BioAssay.
# In the library only some 3.6% were active in any assay of this set; here they are far more common.
# Nrf2 inh: inhibitors of Nrf2 signaling. A549 ARE-Fluc reporter, luciferase luminescence, 18-24 h. Potency, µM (titrated, usually from 46 µM), without a hit: top-dose activity change, negative = inhibition, actives largely listed as inhibitors. actives 2.1% (n = 360,000). AID 504444; also: % is scaled to controls: 0 for no effect and ±100 for the full control effect; nearly all actives have a fitted effect of over 60% in size
#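 Two sequential reads on A549 ARE_Fluc cells exposed to compound for 18-24 h: a CellTiter-Fluor fluorescence read for viability, then a luciferase luminescence read for Nrf2/ARE activity.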
# HepG2 viability: counter-screen for TGF-b inhibitors: cytotoxicity in HepG2 cells; HepG2 CAGA-GFP viability, ATP luminescence, 18 h; Potency, µM (series often up to 46.1 µM), inactives show at the highest dose activity change, negative = cytotoxicity, hits mostly cytotoxic; actives 0.76% (n = 410,000); AID 588856
#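 HepG2 CAGA-GFP cells (1000/well, DMEM with 1% FBS) received compound, then TGF-beta at 500 pg/mL final, and were incubated 18 hours at 37 degrees C. Viability was read by CellTiter-Glo luminescence. Media-only wells were set as complete cell-killing and DMSO as no toxicity.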
# A549 tox: kills or reduces viability of A549 cells in Nrf2 counter-screen; actives 0.16% (n = 390,000); Potency, µM (series often up to 46 µM), for the others: top-dose activity change, negative = cytotoxicity, actives largely listed as inhibitors; A549 ARE-Fluc cells, CellTiter-Fluor viability, 18-24 h; also: % is scaled to controls: 0 for no effect and ±100 for the full control effect
#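 A549 ARE-Fluc cells in 5% FBS OPTI-MEM, 5000 cells/well, rested 2 h then exposed to compounds in concentration-response for 18-24 h at 37 °C. Viability by CellTiter-Fluor fluorescence (Ex 405/Em 525) after 30 min; luciferase luminescence (BugLite, 15 min, RT) read afterwards.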
# TGFb SMAD3 inh: TGF-b pathway inhibition; HepG2 CAGA-GFP TGF-b/SMAD3 reporter, GFP fluorescence, 18 h; TGF-beta stimulated, 500 pg/mL final; Potency, µM (doses to about 46.1 µM), inactives show at the highest dose activity, negative = inhibition, usual class: inhibitors; actives 1.2% (n = 410,000); AID 588855; also: % is scaled to controls: 0 for no effect and ±100 for the full control effect; nearly all actives have a fitted effect of over 65% in size
#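 HEPG2 CAGA-GFP reporter cells (1000/well, DMEM with 1% FBS) received compounds, then recombinant TGF-beta at 500 pg/mL final for 18 hours at 37 degrees C. Per-cell GFP summed per well was normalised to unstimulated and stimulated DMSO controls before curve fitting.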
# Nrf2 ARE act: Nrf2 pathway activation; AID 624171; actives 0.31% (n = 410,000); AREc32 ARE-luciferase reporter (MCF7-derived line), luminescence, 24 h; Potency, µM (titrated, usually from 46.1 µM), without a hit: top-dose activation, hits mostly activators; also: % of control where 0% means no effect; nearly all actives have a fitted effect of over 65% in size
#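 AREc32_Fluc, 1000 cells/well, OPTI-MEM + 5% FBS, o/n 37 deg C 5% CO2; 23 nL cpd by pin tool, 24 hr; Steady-Glo 30 min RT, luminescence.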
# Starred values were filed as active, the others as inactive; u = inconclusive; x = no result given; [ ] = remark or other dose. Calls follow the shape of the dose curve; as a rule, active = well fitted curve in the direction sought with a large enough effect; inconclusive = small, poorly fitted or top-dose-only effect, or another doubt; inactive = no such curve, though single readings can be large; an effect the other way counts as inactive or inconclusive. Potency is read from the fitted curve at half-maximal effect.
SMILES,Nrf2 inh,HepG2 viability,A549 tox,TGFb SMAD3 inh,Nrf2 ARE act
CCOc1cc(/C=C2\N=C(C)OC2=O)cc(Br)c1OCCc1ccccc1,-10%,-16%,0%,7%,0%
O=C(Nc1nc2cc3c(cc2s1)OCCO3)C1=COCCO1,u,8.9µM*,4%,-13%,-3%
Cc1ccc(NC(=O)c2ccccc2-c2cc(C)no2)cc1,12%,4%,0%,16%,0%
CS(=O)(=O)c1nc(-c2ccccc2)cc(C(F)(F)F)n1,23µM*,13µM*,u,u,u
OCC1CCCCN1C(=S)Nc1cccc(Cl)c1 (configuration not stated),-3%,-6%,6%,u,0%
Clc1ccccc1-c1ncc(-c2ccccc2)o1,u,-20%,-2%,0%,10µM*
C=CCc1cccc(C=Nc2cc(Br)ccc2O)c1O,u,-10%,-17%,0%,6.3µM*
COc1cc(NC(=O)CSc2nc3ccccc3nc2Cc2ccc(Cl)cc2)cc(OC)c1,x,-7%,0%,0%,0%
Cc1cc(F)ccc1S(=O)(=O)Nc1ccccc1C(=O)Nc1ccccc1N1CCOCC1,21µM*,-34%,-2%,-25%,0%
Cc1noc(C)c1COc1ccc(C(=O)N2CCN(c3ccccn3)CC2)cc1,0%,-14%,2%,10%,0%
Cc1ccc(-c2nc(NC(=O)c3cc(C(C)(C)C)nn3C)sc2C)cc1Cl,21µM*,15%,-5%,3%,0%
CC(=O)NC(Cc1c[nH]c2ccccc12)C(=O)OCC(=O)Nc1ccc2c(c1)OCO2 (configuration not stated),x,2%,17%,0%,1%
COc1ccc(OC)c(CCNC(=O)c2cnn(-c3ccc(C)cc3C)c2C2CCN(C(=O)OC(C)(C)C)CC2)c1,18µM*,-24%,-29%,u,0%
CCN(C(=O)CSc1nnc(-c2cc(OC)c(OC)c(OC)c2)o1)c1ccccc1,-14%,-17%,2%,-8%,8%
COc1ccccc1NC(=O)CSc1nnnn1-c1ccccc1OC,-6%,1%,-1%,9%,0%
CC#CCC(CC#CC)c1nc2ccccc2c(=O)n1N,-1%,-20%,8%,-2%,-2%
CCC1CCCCN1CCCNC(=O)c1ccc2c(c1)N(Cc1ccccc1)C(=O)c1ccccc1S2(=O)=O (configuration not stated),12%,-51%,-7%,x,7%
Cc1csc2ncnc(NNC(=O)c3ccc(Cl)cc3)c12,21µM*,-51%,-17%,u,0%
COc1cc(C2(c3ccc(O)c(OC)c3)C(=O)N(C)c3ccc(Br)cc32)ccc1O,-12%,-19%,1%,u,3%
O=C(CN1C2CCC1CC(NC(=O)NC1CCCCC1)C2)NC1CC1 (configuration not stated),7%,-8%,-22%,14%,0%
CCCc1ccc(-c2cc(C(=O)N/N=C/c3ccc([N+](=O)[O-])o3)c3ccccc3n2)cc1,10µM*,-32%,-21%,-18%,17%
CC(Sc1nnc(-c2ccncc2)n1C)C(=O)NCC(=O)Nc1ccc(F)c(F)c1F (configuration not stated),x,2%,x,1%,1%
Cc1[nH]nc2c1C1(C(=O)N(Cc3ccc(Cl)cc3)c3ccccc31)C(C#N)=C(N)O2 (configuration not stated),21µM*,-14%,-6%,u,0%
CN(c1ccc(C(=O)Nc2ccc(Cl)cn2)cc1)S(=O)(=O)c1ccccc1,u,-38%,2%,-28%,4%
CCC(NC(=O)Nc1nnc(C(F)(F)F)s1)(C(F)(F)F)C(F)(F)F,3.7µM*,-40%,7.3µM*,u,0%
SMILES,Nrf2 inh,HepG2 viability,A549 tox,TGFb SMAD3 inh,Nrf2 ARE act
O=C(NNc1nc(-c2ccc(F)cc2)cs1)c1ccccc1,15µM*,2%,u,-18%,-1%
CCCN(CC(=O)Nc1cc(Cl)ccc1Cl)C(=O)/C=C/c1ccco1,-19%,6%,1%,1%,11µM*
CCCCN1CCC(=O)NC1=O,6%,-6%,-2%,-5%,2%
O=C(CN1CCN(CCC(=O)Nc2ccccc2F)CC1)Nc1ccc(F)cc1,16%,-17%,7%,14%,0%
COC(=O)C1=C(C)N(Cc2ccccc2)C(=NCCc2cccnc2)N[C@H]1c1ccc(Br)cc1,-8%,16µM*,1%,u,-5%
CCC1CN(C(=O)N2CCC(C(=O)NCCc3cc(OC)ccc3OC)CC2)c2ccccc2O1 (configuration not stated),23µM*,-16%,-8%,u,0%
COc1cccc(NC(=O)c2cc3ccccc3o/c2=N\O)c1,u,-46%,-2%,-23%,0%
CC1(C)C2CCC1(C)C(NC(=O)COC(=O)c1ccc(S(C)(=O)=O)c([N+](=O)[O-])c1)C2 (configuration not stated),u,6.3µM*,4%,5µM*,x
Cn1c(N2CCN(S(=O)(=O)c3ccc(F)cc3)CC2)nc2ccccc21,u,-17%,-3%,1%,0%
COc1ccc(Cc2c(-c3ccco3)nc3c(C)cc(Br)cn23)c(C)c1,x,-17%,x,u,7%
O=C(Nc1nc(-c2ccccc2)cs1)C1c2ccccc2Oc2ccccc21,-2%,5%,-4%,u,1%
CCC1CCCN1Cn1cnc2c([nH]c3ccc(OC)cc32)c1=O (configuration not stated),12%,-2%,14%,-5%,0%
COc1ccc(OC)c(CCNC(=O)c2cc3c(-c4ccccc4F)nn(C)c3s2)c1,21µM*,-41%,-2%,u,0%
O=C(Nc1cccnc1)c1ccc(COc2ccccc2Br)o1,6.5µM*,-48%,-13%,19%,0%
CC(C)C[C@@H](CN1CCC[C@H]1CN1C(=O)C(=O)NC[C@@H]1Cc1ccc(O)cc1)N1C[C@H](Cc2ccccc2)N(CC2CCCCCC2)C(=O)C1=O,x,x,x,x,0%
